Experimental data reported in PubChem BioAssay (NCATS).
Values without a mark were called inactive. Inconclusive results are not listed. Activity calls are given as the source filed them.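 How the source made its calls, unless noted: active means compounds whose dose series gives a full or clear partial fitted curve of increased nuclear translocation; inconclusive means weak partial curve or effect only at the top dose; inactive means no dose-dependent translocation response.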 Residues, ends and D or L forms follow the SMILES beside them. *: point of attachment. Cbz = O=C(OCc1ccccc1)*

Legend:
[1] = target: Glucocorticoid receptor (Homo sapiens) (UniProt P04150); assay: GR-GFP Redistribution (AID 450); conditions: U2OS GR-GFP nuclear translocation, laser cytometry, 2 h; further: potency means the concentration at half of the fitted maximal effect
Chain of Glucocorticoid receptor (Homo sapiens) (P04150 whole entry, looked up, the tested form may be a part): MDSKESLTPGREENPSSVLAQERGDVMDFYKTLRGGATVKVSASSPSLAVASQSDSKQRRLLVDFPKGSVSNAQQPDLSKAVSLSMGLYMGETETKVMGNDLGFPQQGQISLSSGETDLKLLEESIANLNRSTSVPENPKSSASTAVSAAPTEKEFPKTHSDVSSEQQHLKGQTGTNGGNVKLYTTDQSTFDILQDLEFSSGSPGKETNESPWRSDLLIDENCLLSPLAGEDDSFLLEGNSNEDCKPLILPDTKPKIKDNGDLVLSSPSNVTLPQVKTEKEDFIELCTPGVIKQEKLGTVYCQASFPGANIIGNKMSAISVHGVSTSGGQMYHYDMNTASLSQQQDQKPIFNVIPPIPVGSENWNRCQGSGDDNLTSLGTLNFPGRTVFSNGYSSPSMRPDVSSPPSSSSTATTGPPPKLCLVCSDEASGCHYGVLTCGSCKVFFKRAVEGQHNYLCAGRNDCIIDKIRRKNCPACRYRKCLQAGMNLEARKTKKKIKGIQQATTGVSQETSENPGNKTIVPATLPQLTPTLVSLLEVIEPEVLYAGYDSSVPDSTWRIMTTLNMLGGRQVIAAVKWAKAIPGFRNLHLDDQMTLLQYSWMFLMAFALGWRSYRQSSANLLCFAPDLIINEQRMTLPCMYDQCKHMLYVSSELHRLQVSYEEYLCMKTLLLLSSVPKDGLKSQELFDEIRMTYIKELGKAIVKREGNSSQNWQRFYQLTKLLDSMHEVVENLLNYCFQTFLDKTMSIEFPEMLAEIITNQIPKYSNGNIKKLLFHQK

[2] = target: Glucocorticoid receptor (Homo sapiens) (UniProt P04150); assay: GR-EFC Redistribution (AID 451; calls by dose curve; further: potency means the concentration at half of the fitted maximal effect); conditions: CHO-K1 GR-EFC translocation, beta-gal luminescence, 2 h
Procedure, shortened: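 CHO-K1 cells stably expressing nuclear-localized β-gal enzyme acceptor and GR fused C-terminally to the enzyme donor fragment; ligand-driven nuclear translocation restores β-gal by complementation. Compounds titrated up to 46 uM final, 2 h at 37 °C; luminescence read.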

[3] = target: Mitogen-activated protein kinase 10 (Mus musculus) (UniProt Q61831); assay: JNK3 AlphaScreen Assay (AID 530; active means well fitted curve in either direction with a large enough effect, not every such curve was filed as active;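 further: kinase came from lysate of stimulated human HepG2 cells; signal reports phosphorylation of biotinylated GST-cJun 1-79 at Ser73 with 10 µM ATP; on the % scale 0 is the no-effect control and ±100 the full control effect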); conditions: JNK3 lysate, c-Jun phosphorylation; series mostly up to 57.1 µM
Procedure, shortened: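 JNK3 came from HepG2 lysates pre-activated with IL-1beta and TNF-alpha and phosphorylated biotinylated GST-cJun (1-79) at 10 uM ATP, pH 7.6, room temperature. Compounds were titrated. AlphaScreen signal used anti-phospho-cJun (Ser73) antibody.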

[4] = target: 3',5'-cyclic-AMP phosphodiesterase 4B (Homo sapiens) (UniProt Q07343); assay: qHTS Assay for Inhibitors of PDE-IV (AID 607; active means well fitted activation curve with a large enough effect in the main read-out, with a control signal flat, not every such curve was filed as active; further: potency means the concentration at half of the fitted maximal effect); conditions: HEK293 ACTOne CNG channel cells, membrane potential fluorescence; series mostly up to 22.9 µM
Chain of 3',5'-cyclic-AMP phosphodiesterase 4B (Homo sapiens) (Q07343 whole entry, looked up): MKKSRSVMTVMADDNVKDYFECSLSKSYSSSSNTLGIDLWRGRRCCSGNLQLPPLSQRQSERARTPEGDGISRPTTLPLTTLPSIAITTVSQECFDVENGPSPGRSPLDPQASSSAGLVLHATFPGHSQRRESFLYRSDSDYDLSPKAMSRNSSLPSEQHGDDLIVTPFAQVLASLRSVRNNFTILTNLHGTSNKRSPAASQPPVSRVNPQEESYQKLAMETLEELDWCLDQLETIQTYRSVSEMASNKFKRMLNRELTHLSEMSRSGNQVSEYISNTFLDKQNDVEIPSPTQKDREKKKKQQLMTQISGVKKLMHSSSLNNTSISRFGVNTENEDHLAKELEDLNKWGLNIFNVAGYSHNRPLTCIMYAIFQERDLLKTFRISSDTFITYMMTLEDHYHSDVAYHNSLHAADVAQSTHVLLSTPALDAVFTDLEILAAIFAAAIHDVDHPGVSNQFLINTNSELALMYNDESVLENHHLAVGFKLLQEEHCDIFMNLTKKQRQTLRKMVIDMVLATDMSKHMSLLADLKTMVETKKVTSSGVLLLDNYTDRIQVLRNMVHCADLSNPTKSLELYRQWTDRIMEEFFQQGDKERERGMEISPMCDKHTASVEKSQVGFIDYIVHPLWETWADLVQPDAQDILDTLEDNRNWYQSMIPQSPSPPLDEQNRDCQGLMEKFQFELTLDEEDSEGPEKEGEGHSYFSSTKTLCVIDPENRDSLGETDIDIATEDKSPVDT
Procedure, shortened: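 HEK293 ACTOne cells with CNG channel (1000/well), endogenous PDE4; membrane potential dye, compounds up to 22.9 uM final. Fluorescence Ex 535/Em 590; RO 20-1724 (100 uM final) as reference.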

[5] = Stat Signaling Pathway (AID 446; active means well fitted curve in either direction with a large enough effect, not every such curve was filed as active;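 further: ME-180 cervical cancer cells given 40 pM IL-6 alongside compound; SIE-controlled beta-lactamase reporter measured as 460/530 nm FRET emission ratio; on the % scale 0 is the no-effect control and ±100 the full control effect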); conditions: ME-180 SIE beta-lactamase reporter, IL-6 stimulated, 5 h; at 38 µM (top of the series) unless noted
Procedure, shortened: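 ME-180 cells carrying a SIE-driven beta-lactamase reporter are stimulated with 40 pM IL-6 for 5 h at 37C in the presence of compound. The 460/530 nm FRET substrate ratio is read after 2.5 h at RT. Data are normalised to 300 pM IL-6 and to 125 nM JAK inhibitor controls.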

Structure (SMILES)	Potency [1] [µM]	Potency [2] [µM]	outcome [3]	Potency [4]	activity, negative = inhibition [5] [%]
O=C(O)Cc1c[nH]c2ccc(O)cc12	> 46	> 46	inactive	inactive	–
CCN(c1nc(N)c(C(=O)N=C(N)N)nc1Cl)C(C)C	–	> 46	inactive	inactive	-24.1
CCN(CC)CCCCCCCCOC(=O)c1cc(OC)c(OC)c(OC)c1	> 46	> 46	inactive	inactive	–
CC(C)(C)c1cc(/C=C(\C#N)C(N)=S)cc(C(C)(C)C)c1O	> 46	–	–	–	–
O=C(O)c1cccnc1C(=O)O	–	–	inactive	inactive	-7.1
CCCOC(=O)c1c(-c2ccccc2)nc(CC)c(C(=O)SCC)c1CCC	> 46	–	–	inactive	-19.4
N#C/C(=C\c1ccc(O)c(O)c1)C(=O)NCCc1ccccc1	–	–	–	inactive	-24
COC(=O)[C@H](NC(=O)c1cc(-c2ccccc2)nc2ccccc12)c1ccccc1	> 46	> 46	inactive	–	–
CN1CCc2cc(Cl)c(O)cc2[C@@H](c2ccccc2)C1	> 46	> 46	inactive	–	–
CCCn1c(=O)c2c(ncn2C)n(CCC)c1=O	–	> 46	–	–	28.8
CC(C)(CO)Cc1cc(C(C)(C)C)c(O)c(C(C)(C)C)c1	> 46	–	–	inactive	-24.1
COc1cc2c(CCNC(C)=O)c[nH]c2cc1O	> 46	> 46	inactive	inactive	–
C=C1C(=O)O[C@@H]2[C@H]3O[C@]3(C)CCC=C(C)CC[C@@H]12	–	> 46	inactive	inactive	–
CNCCNS(=O)(=O)c1cccc2cnccc12	> 46	> 46	–	inactive	–
O=[N+]([O-])c1cccc2c(Br)[nH]nc12	> 46	> 46	–	inactive	–
COc1cc(CNC(=O)CCCCCCC(C)C)ccc1O	> 46	–	inactive	inactive	–
CCCCCC[C@@H]([C@@H](C)O)n1cnc2c(N)ncnc21	> 46	> 46	inactive	inactive	–
O=c1onc2cnc3ccccc3n12	> 46	> 46	–	inactive	–
O=C(OCCN1CCOCC1)C1(c2ccccc2)CCCCC1	> 46	> 46	–	inactive	–
CCc1ccc2c(-c3cccc(Cl)c3)nc(=O)n(CC)c2n1	> 46	–	inactive	0.012 µM (active)	–
COc1ccccc1N1CCN(CCN(C(=O)c2ccc(F)cc2)c2ccccn2)CC1	> 46	> 46	inactive	inactive	–
N[C@H](C(=O)O)[C@H](O)C(=O)O	> 46	> 46	inactive	inactive	–
Cc1nc(N=Nc2cc(S(=O)(=O)O)c3cc([N+](=O)[O-])cc(S(=O)(=O)O)c3c2)c(COP(=O)(O)O)c(C=O)c1O	> 46	–	inactive	inactive	–

Structure (SMILES)	Potency [1] [µM]	Potency [2] [µM]	outcome [3]	Potency [4]	activity, negative = inhibition [5] [%]
O=C1Nc2ccc(I)cc2/C1=C/c1cc(Br)c(O)c(Br)c1	> 46	> 46	–	inactive	–
O=C(O)c1ccccc1Nc1cccc(OCc2ccc3ccccc3n2)c1	> 46	> 46	–	inactive	–
N=C(N)SCCN	> 46	> 46	–	inactive	–
CCCCOC(=O)NS(=O)(=O)c1sc(CC(C)C)cc1-c1ccc(Cn2c(CC)nc3c(C)cc(C)nc32)cc1	> 46	–	–	inactive	–
NC[C@@H]1O[C@H](c2ccccc2)Cc2c1ccc(O)c2O	> 46	–	–	inactive	–
NC(=O)CNCCC(c1ccccc1)c1ccccc1	> 46	> 46	–	inactive	–
C/C(=C\c1ccc(C(=O)O)cc1)c1ccc2c(c1)C(C)(C)CCC2(C)C	> 46	> 46	–	inactive	–
CCCn1c(=O)c(C)cn2nc(N)nc12	> 46	–	inactive	0.151 µM (active)	–
NC1(C(=O)O)CC1	> 46	> 46	inactive	inactive	–
COc1ccc2c(c1)c(CC(=O)O)c(C)n2Cc1ccc(Cl)cc1	> 46	–	–	inactive	–
CC(=O)NNC(=O)N1Cc2ccccc2Oc2ccc(Cl)cc21	> 46	> 46	–	inactive	–
N=C(N)SCCc1cnc[nH]1	> 46	> 46	inactive	inactive	–
O=C(O)C1=CC(=C(c2ccc(O)c(C(=O)O)c2)c2ccc(O)c(C(=O)O)c2)C=CC1=O	> 46	–	–	inactive	–
O=C(O)C1=CCCNC1	> 46	> 46	inactive	inactive	–
CC(C)[C@H](NC(=O)OCc1ccccc1)C(=O)N[C@H](C=O)Cc1ccccc1 (Cbz-Val-Phe-aldehyde)	> 46	> 46	–	inactive	–
O=c1[nH]c(=O)c2nc3ccccc3nc2[nH]1	> 46	> 46	inactive	inactive	–
CCCCCCCCCCC/C=C\C(C)(C)/C=C\CCCC(=O)O	> 46	> 46	inactive	inactive	–
NCCNS(=O)(=O)c1cccc2c(Cl)cccc12	> 46	> 46	–	inactive	–
NC(=Nc1ccccc1)NC(=O)c1nc(Cl)c(N)nc1N	> 46	–	inactive	inactive	–
COc1cc(CC(=O)O)ccc1O	> 46	–	inactive	inactive	–
COc1cc(/C=C(\C#N)C(=O)c2ccc(O)c(O)c2)cc(I)c1O	> 46	–	–	inactive	–
CC[C@@H]1Cc2cc(O)ccc2C2=C1c1ccc(O)cc1C[C@H]2CC	> 46	> 46	inactive	inactive	–
CC(C)NC[C@H](O)COc1cccc2ccccc12	–	–	–	inactive	–
